Test results from PubChem BioAssay (Tox21).
Records with an inconclusive call do not appear. The source made the active and inactive calls. Unless noted, the call rests on the fitted dose curve; in most records, active means well fitted curve in the direction sought with a large enough effect in the repeat runs; inconclusive means weak or mixed curves; inactive means no such curve, though single readings can be large; an effect the other way counts as inactive or inconclusive.

What was measured:
[1] = qHTS assay to identify small molecule agonists of the constitutive androstane receptor (CAR) signaling pathway - cell viability counter screen (AID 1224836); further: nearly all actives have a fitted effect of over 45% in size
Method in brief: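 Multiplexed viability check: HepG2-CYP2B6-hCAR cells, 15-point compound dosing, 0.75 uM PK11195 final, 23 h at 37 C, CellTiter-Fluor fluorescence.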

[2] = molecular target: Nuclear receptor subfamily 1 group I member 3 (Homo sapiens) (UniProt Q14994); test: qHTS assay to identify small molecule antagonists of the constitutive androstane receptor (CAR) signaling pathway (AID 1224838);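 further: HepG2 cells stably expressing hCAR with CYP2B6 luciferase reporter stimulated by CITCO; nearly all actives have a fitted effect of over 40% in size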
Method in brief: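 Read-out: ONE-Glo luciferase luminescence after 30 min at room temperature. HepG2-CYP2B6-hCAR double-stable cells, compounds in 15-point titration plus 50 nM CITCO final, 24 h at 37 C/5% CO2.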

[3] = qHTS assay to identify small molecule antagonists of the estrogen related receptor signaling pathway with the pleiotropic PPARgamma coactivator (PGC) from Tox21 10K library - cell viability counter screen (AID 1224840; active means well fitted cell-killing curve with a large enough effect in the repeat runs, not every such curve was filed as active; further: nearly all actives have a fitted effect of over 40% in size)
Method in brief: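 Fluorescence read-out of CellTiter-Fluor viability reagent, added after cells had been exposed to compound in DMSO for 17.5 h at 37 C; 30 min development at 37 C/5% CO2. Cells: PGC/ERR line, 2,000/well.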

[4] = molecular target: Thyrotropin receptor (Homo sapiens) (UniProt P16473); test: qHTS assay to identify small molecule agonists of the thyroid stimulating hormone receptor (TSHR) signaling pathway (AID 1224843; calls by dose curve; further: nearly all actives have a fitted effect of over 45% in size)
Method in brief: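 Compounds are titrated over 15 concentrations, in triplicate, onto TSHR-HEK293 cells seeded at 800/well. Plates sit 30 min at room temperature before cAMP-d2 and anti-cAMP cryptate are added; signal is read after a further hour.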

[5] = qHTS assay to identify small molecule agonists of the hypoxia (HIF-1) signaling pathway - cell viability counter screen (AID 1224844; calls by dose curve; further: nearly all actives have a fitted effect of over 50% in size)
Method in brief: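 CellTiter-Glo luminescence read-out, 30 min RT, taken in the same wells as the beta-lactamase HRE reporter assay; HRE-bla ME-180 cells, 0.5% dialyzed FBS, 17 hr compound treatment at 37C, 5% CO2.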

[6] = qHTS assay to identify small molecule agonists of H2AX (AID 1224845; active means well fitted activation curve with a large enough effect in the signal ratio in the repeat runs, not every such curve was filed as active; the % refers to the signal ratio)
Method in brief: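 Wild-type CHO-K1 cells plated overnight, then exposed 3 hr at 37C to compounds at 15 concentrations (0.76% DMSO). Lysed, then HTRF anti-pH2AX(S139)-cryptate/anti-H2AX-d2 detection after 24 hr at room temperature; emissions 665 and 620 nm.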

[7] = qHTS RealTime-Glo MT Cell Viability Assay in HepG2 cells - 24 hour (AID 1224867); further: nearly all actives have a fitted effect of over 50% in size
Method in brief: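 Viability was tracked continuously by NanoLuc luminescence from prosubstrate reduced by living HepG2 cells, at successive time points over 40 h of compound exposure. Cells with reagent were preincubated 5 h at 37 °C before compound addition.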

[8] = qHTS RealTime-Glo MT Cell Viability Assay in HEK293 cells - 32 hour (AID 1224868); further: nearly all actives have a fitted effect of over 50% in size; further: potency means the concentration at half of the fitted maximal effect
Method in brief: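 Viability tracked continuously by luminescence as live cells reduce a prosubstrate for NanoLuc; HEK293 cells preincubated 5 h, compound-treated at 37 C, and read at 0, 8, 16, 24, 32 and 40 h.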

[9] = A CellTox Green Cytotoxicity Assay to monitor cytotoxicity in HEK293 cells - 0 hour (AID 1224869); further: nearly all actives have a fitted effect of over 50% in size
Method in brief: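 Read-out: fluorescence of a cell-impermeant cyanine dye staining DNA of dead cells, proportional to cytotoxicity. HEK293, 600 cells/well with reagent, compound (23 nL DMSO) added after 5 h; reads at 0, 8, 16, 24, 32, 40 h.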

[10] = qHTS assay to identify small molecule antagonists of the estrogen related receptor (ERR) signaling pathway from Tox21 library - cell viability counter screen (AID 1224834); further: nearly all actives have a fitted effect of over 30% in size
Method in brief: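 Multiplexed viability counter screen in ERR cells: 17.5 h compound exposure at 37 C, CellTiter-Fluor added, 30 min at 37 C/5% CO2, fluorescence read.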

[11] = qHTS assay to identify small molecule antagonists of the constitutive androstane receptor (CAR) signaling pathway - cell viability counter screen (AID 1224837); further: nearly all actives have a fitted effect of over 45% in size
Method in brief: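 Read-out: CellTiter-Fluor fluorescence after 23 hr at 37 C/5% CO2. Cells: HepG2 double-stable for hCAR and CYP2B6-2.2kb. Compounds tested at 15 concentrations in the presence of CITCO, final concentration 50 nM.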

[12] = qHTS assay to identify small molecule agonists of H2AX - cell viability counter screen (AID 1224847; calls by dose curve; further: top concentration of the series differs between compounds; nearly all actives have a fitted effect of over 30% in size)
Method in brief: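 After overnight plating of 1000 CHO-K1 cells per well, a 15-concentration compound series was applied for 3 hr at 37C. Luminescence from CellTiter-Glo, read following 30 min at room temperature, reflected cell viability.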

[13] = molecular target: Nuclear receptor subfamily 1 group I member 3 (Homo sapiens) (UniProt Q14994); test: qHTS assay to identify small molecule agonists of the constitutive androstane receptor (CAR) signaling pathway (AID 1224839); further: nearly all actives have a fitted effect of over 15% in size; further: potency means the concentration at half of the fitted maximal effect;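 on activation: HepG2 cells stably carrying human CAR and a CYP2B6 luciferase reporter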
Method in brief: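 Using human hepatoma HepG2 cells engineered with hCAR and a CYP2B6-2.2kb reporter, 15-concentration compound series were incubated 24 h alongside PK11195 at 0.75 uM final, with luminescence quantified afterwards.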

[14] = qHTS assay to identify small molecule agonists of the hypoxia (HIF-1) signaling pathway (AID 1224846; active means well fitted activation curve with a large enough effect in the signal ratio in the repeat runs, not every such curve was filed as active; the % refers to the signal ratio)
Method in brief: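 Beta-lactamase FRET read-out (CCF4-AM substrate) from ME-180 cells carrying an HRE-driven bla reporter, after 17 hrs compound exposure at 37C/5% CO2. Cells were seeded at 2,000 per well in 0.5% dialyzed FBS medium and preincubated 5 hrs.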

[15] = molecular target: Luciferin 4-monooxygenase (Photinus pyralis) (UniProt P08659); test: qHTS assay to identify small molecule inhibitors of firefly luciferase (AID 1224835); further: nearly all actives have a fitted effect of over 25% in size; further: potency means the concentration at half of the fitted maximal effect
Method in brief: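 Quantitative HTS format; KM concentrations of both substrates. Purified P. pyralis FLuc activity quantified from luminescence images.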

[16] = qHTS assay to identify small molecule antagonists of the estrogen related receptor signaling pathway with the pleiotropic PPARgamma coactivator (PGC) from Tox21 10K library (AID 1224841; call rule not given here; further: potency means the concentration at half of the fitted maximal effect)
Method in brief: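 Luminescence read-out (One-Glo luciferase reagent, 30 min at room temperature) from PGC/ERR cells exposed to DMSO-dissolved test compounds for 18 h at 37 C; cells, 2,000 per well, had been preincubated 6 h before compound transfer.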

[17] = qHTS assay to identify small molecule agonists of the estrogen related receptor signaling pathway with the pleiotropic PPARgamma coactivator (PGC) from Tox21 10K library (AID 1224842); further: nearly all actives have a fitted effect of over 15% in size
Method in brief: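 PGC/ERR reporter cells (NTP line) were seeded 2,000 per well, rested 6 h at 37 C/5% CO2, then pin-dosed with compounds in DMSO for 18 h at 37 C; luciferase read by One-Glo luminescence after 30 min at room temperature.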

[18] = qHTS assay to identify small molecule antagonists of the estrogen related receptor (ERR) signaling pathway from Tox21 library (AID 1224848); further: nearly all actives have a fitted effect of over 50% in size; further: potency means the concentration at half of the fitted maximal effect
Method in brief: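 First, 2,000 ERR cells per well were plated and held 6 h at 37 C/5% CO2. Next, compounds in DMSO were pinned in and left 18 h at 37 C. Finally, ONE-Glo was added and luminescence read after 30 min at room temperature.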

[19] = qHTS assay to identify small molecule agonists of the estrogen related receptor (ERR) signaling pathway from Tox21 library (AID 1224849; calls by dose curve; further: nearly all actives have a fitted effect of over 15% in size); conditions: ERR reporter cell line, ONE-Glo luciferase, 18 h; at 92.4 µM (top of the series) unless noted
Method in brief: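 Luminescence readout (ONE-Glo, 30 min RT) after 18 h compound exposure at 37 C of NTP-supplied ERR reporter cells; cells were plated 6 h before compound addition by pin tool.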
On the % scale 0 is the no-effect control and ±100 the full control effect.

Sequence of Nuclear receptor subfamily 1 group I member 3 (Homo sapiens) (Q14994 whole entry, looked up): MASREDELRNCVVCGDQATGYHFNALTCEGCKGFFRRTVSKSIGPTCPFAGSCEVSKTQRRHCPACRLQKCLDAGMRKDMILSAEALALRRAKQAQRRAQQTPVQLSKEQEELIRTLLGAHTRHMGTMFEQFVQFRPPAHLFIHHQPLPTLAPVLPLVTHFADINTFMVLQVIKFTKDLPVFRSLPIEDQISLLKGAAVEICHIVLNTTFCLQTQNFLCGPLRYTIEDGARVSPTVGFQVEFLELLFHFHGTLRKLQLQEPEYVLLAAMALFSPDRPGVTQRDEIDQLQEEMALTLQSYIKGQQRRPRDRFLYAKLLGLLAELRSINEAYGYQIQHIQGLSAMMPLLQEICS
Sequence of Luciferin 4-monooxygenase (Photinus pyralis) (P08659 whole entry, looked up): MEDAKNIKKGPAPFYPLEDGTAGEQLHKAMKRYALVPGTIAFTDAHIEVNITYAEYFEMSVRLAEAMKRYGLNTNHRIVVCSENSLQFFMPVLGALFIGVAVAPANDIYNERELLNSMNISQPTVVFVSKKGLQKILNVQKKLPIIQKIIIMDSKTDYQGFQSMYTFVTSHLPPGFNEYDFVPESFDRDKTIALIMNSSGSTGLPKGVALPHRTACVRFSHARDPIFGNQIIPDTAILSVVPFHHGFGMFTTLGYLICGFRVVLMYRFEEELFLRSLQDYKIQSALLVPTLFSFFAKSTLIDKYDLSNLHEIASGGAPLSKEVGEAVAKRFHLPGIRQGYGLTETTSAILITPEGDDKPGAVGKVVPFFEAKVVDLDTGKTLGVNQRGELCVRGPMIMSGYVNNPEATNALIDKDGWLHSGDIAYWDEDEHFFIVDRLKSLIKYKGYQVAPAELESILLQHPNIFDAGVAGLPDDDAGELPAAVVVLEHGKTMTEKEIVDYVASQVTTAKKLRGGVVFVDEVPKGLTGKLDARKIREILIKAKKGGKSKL
Sequence of Thyrotropin receptor (Homo sapiens) (P16473 whole entry, looked up): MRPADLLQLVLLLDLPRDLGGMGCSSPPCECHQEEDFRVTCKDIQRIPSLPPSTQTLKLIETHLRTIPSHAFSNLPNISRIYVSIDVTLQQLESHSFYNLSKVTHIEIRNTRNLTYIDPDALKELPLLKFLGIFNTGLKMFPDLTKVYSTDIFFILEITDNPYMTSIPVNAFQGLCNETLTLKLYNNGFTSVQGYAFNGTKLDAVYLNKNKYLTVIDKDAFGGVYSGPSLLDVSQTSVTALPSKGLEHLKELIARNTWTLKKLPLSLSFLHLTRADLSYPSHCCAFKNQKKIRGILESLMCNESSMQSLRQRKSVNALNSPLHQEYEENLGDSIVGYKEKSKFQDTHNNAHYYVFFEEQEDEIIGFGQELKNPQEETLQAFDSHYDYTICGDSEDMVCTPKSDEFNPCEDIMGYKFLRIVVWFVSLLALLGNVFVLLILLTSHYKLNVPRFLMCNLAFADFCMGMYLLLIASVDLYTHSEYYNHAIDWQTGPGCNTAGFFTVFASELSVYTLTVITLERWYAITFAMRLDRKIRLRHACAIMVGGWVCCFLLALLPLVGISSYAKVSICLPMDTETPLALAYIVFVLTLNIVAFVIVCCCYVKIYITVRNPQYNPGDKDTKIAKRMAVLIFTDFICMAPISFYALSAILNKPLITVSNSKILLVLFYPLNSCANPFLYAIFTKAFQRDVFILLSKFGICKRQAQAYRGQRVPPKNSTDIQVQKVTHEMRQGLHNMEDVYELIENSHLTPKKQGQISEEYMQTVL

COc1ccc(C(=O)Nc2ccccc2)cc1[N+](=O)[O-]
active: Potency [8] 24.7 µM
inactive: Potency [1] | Potency [2] | Potency [3] | Potency [4] | Potency [5] | Potency [6] | outcome [7] | Potency [9]

CO[C@@H]1[C@@H](O[C@@H]2O[C@H](C)[C@@H](O[C@H]3C[C@@](C)(O)[C@@H](O)[C@H](C)O3)[C@H](N(C)C)[C@H]2O)[C@@H](CC=O)C[C@@H](C)[C@@H](O[C@@H]2CC[C@H](N(C)C)[C@@H](C)O2)/C=C/C=C/C[C@@H](C)OC(=O)C[C@H]1OC(C)=O
inactive: Potency [10] | Potency [1] | Potency [11] | Potency [2] | Potency [3] | Potency [5] | Potency [6] | Potency [12] | outcome [7] | Potency [8] | Potency [9]

CC(CCl)OC(C)CCl (stereo not drawn)
inactive: Potency [10] | Potency [1] | Potency [2] | Potency [13] | Potency [3] | Potency [4] | Potency [5] | Potency [6] | outcome [14] | Potency [12] | outcome [7] | Potency [9]

O=C1c2ccccc2C(=O)c2c1ccc(O)c2O
active: Potency [15] 34.7 µM
inactive: Potency [1] | Potency [11] | Potency [2] | Potency [3] | Potency [5] | outcome [14] | outcome [7] | Potency [8] | Potency [9]

COC(=O)C(C)(C)C
inactive: Potency [15] | Potency [1] | Potency [11] | Potency [2] | Potency [13] | Potency [3] | Potency [16] | Potency [17] | Potency [4] | Potency [6] | outcome [14] | Potency [12] | Potency [18] | activity change, positive = activation [19] -7.89% | outcome [7] | Potency [9]

O=C1c2ccccc2C(=O)C1c1ccc2ccccc2n1
inactive: Potency [1] | Potency [11] | Potency [2] | Potency [3] | Potency [4] | Potency [6] | Potency [12] | outcome [7]
active: Potency [15] 0.111 µM

O=C(N[C@@H](Cc1ccccc1)[C@@H](O)C(=O)N1C[C@@H](O)[C@@H](O)C1)c1cc2cc(Cl)ccc2[nH]1
inactive: Potency [15] | Potency [1] | Potency [11] | Potency [17] | Potency [4] | Potency [5] | Potency [6] | outcome [14] | Potency [12] | activity change, positive = activation [19] -40.7% | outcome [7]
active: Potency [16] 54.5 µM | Potency [18] 54.5 µM

CCc1c(C)[nH]c2c1C(=O)C(CN1CCOCC1)CC2 (stereo not drawn)
inactive: Potency [10] | Potency [1] | Potency [11] | Potency [3] | Potency [4] | Potency [5] | Potency [6] | Potency [12] | outcome [7] | Potency [8] | Potency [9]

N#CCCCC(C#N)CCC#N (stereo not drawn)
inactive: Potency [10] | Potency [1] | Potency [11] | Potency [3] | Potency [16] | Potency [17] | Potency [4] | Potency [5] | Potency [6] | outcome [14] | Potency [12] | Potency [18] | activity change, positive = activation [19] 0.869% | outcome [7] | Potency [9]

O=c1[nH]nc(-c2ccc([N+](=O)[O-])o2)o1
inactive: Potency [15] | Potency [2] | Potency [17] | Potency [5] | outcome [14] | Potency [12] | activity change, positive = activation [19] -20.3% | outcome [7] | Potency [8] | Potency [9]

CC(C)(Cc1c[nH]c2ccccc12)NCC(O)COc1ccccc1C#N (stereo not drawn)
active: Potency [8] 16.9 µM
inactive: Potency [15] | Potency [1] | Potency [11] | Potency [3] | Potency [17] | Potency [5] | Potency [6] | Potency [12] | Potency [18] | activity change, positive = activation [19] -15.2% [at 42.5 µM] | outcome [7]

CCCCOC(=O)C(C)Oc1ccc(Oc2ccc(C(F)(F)F)cn2)cc1 (stereo not drawn)
inactive: Potency [10] | Potency [1] | Potency [3] | Potency [5] | Potency [6] | outcome [7] | Potency [9]

CC1=C(C)C(=O)C(C(CCCCCC(=O)O)c2ccccc2)=C(C)C1=O (stereo not drawn)
inactive: Potency [10] | Potency [1] | Potency [11] | Potency [3] | Potency [5] | Potency [6] | outcome [14] | Potency [12] | outcome [7] | Potency [8] | Potency [9]

COC(=O)Cc1cccc2ccccc12
inactive: Potency [1] | Potency [11] | Potency [2] | Potency [3] | Potency [6] | outcome [14] | Potency [12] | outcome [7] | Potency [8] | Potency [9]
active: Potency [13] 34.4 µM

CC(C)=CCC[C@H](C)CCO
inactive: Potency [10] | Potency [1] | Potency [11] | Potency [3] | Potency [4] | Potency [5] | Potency [6] | outcome [14] | Potency [12] | outcome [7] | Potency [9]

Cc1ccc(NC=O)c(C)c1
inactive: Potency [10] | Potency [1] | Potency [11] | Potency [3] | Potency [4] | Potency [5] | Potency [6] | Potency [12] | outcome [7] | Potency [8] | Potency [9]

Nc1cccc2c(=O)[nH][nH]c(=O)c12
inactive: Potency [1] | Potency [2] | Potency [3] | Potency [17] | Potency [4] | Potency [5] | outcome [14] | activity change, positive = activation [19] -53.6% | outcome [7] | Potency [8]
active: Potency [16] 61.4 µM | Potency [18] 48.8 µM

O=Cc1ccc(Cl)c([N+](=O)[O-])c1
inactive: Potency [15] | Potency [1] | Potency [11] | Potency [2] | Potency [13] | Potency [17] | Potency [4] | Potency [5] | outcome [14] | activity change, positive = activation [19] -38.6% | outcome [7]
active: Potency [18] 54.5 µM
